Among all 200,000 compounds or so, about 4,500 (2.2%) were called active. Not shown: some 12% with an inconclusive outcome. Many of the other results were omitted from the sample, so actives are more common in it than they were. Unmarked numbers belong to inactive results. Calls come from the whole dose curve; as a rule, active = well fitted inhibition curve with a large enough effect; inconclusive = small, poorly fitted or top-dose-only effect, or effect the other way; inactive = flat fitted curve, though single readings scatter.
These compounds were tested against Cruzipain (Trypanosoma cruzi) (UniProt P25779) (assay: qHTS Assay for Promiscuous and Specific Inhibitors of Cruzain (without detergent)). Conditions: purified cruzain, Z-FR-AMC fluorescence, no detergent.
Method: Cruzain is a cysteine protease from the tropical parasite Trypanosoma cruzi. Dual qHTS experiment was performed against the NCGC compound collection in order to 1) identify novel inhibitors of the enzyme and 2) profile the compound collection for promiscuous inhibitors operating via colloidal aggregation (by performing detergent-free and detergent-containing comparison screens). Cruzain was assayed by the use of fluorogenic coumarin-based substrate Z-FR-AMC: proteolytic cleavage releases AMC, whose fluorescence is measured at 360 nm excitation and 450 nm emission. Purified cruzain was supplied by the labs of Prof. James McKerrow and Brian Shoichet, UC San Francisco.
This assay had 0.00005% Triton X-100 concentration. See also releated assay "qHTS Assay for Promiscuous and Specific Inhibitors of Cruzain (with detergent)" with 0.01% Triton X-100.
See following references for additional details:
Assay Provider: Shoichet, Brian; University of California, San Fancisco
Screening Center PI: Austin, C.P.
Screening Center: NIH Chemical Genomics Center [NCGC]
Buffer: 100 mM Sodium Acetate, pH 5.5, 5 mM DTT, Triton X-100 concentration: 0.01%.
Buffer in columns 3 and 4 as negative control (no enzyme).
Substrate solution: 2 uM final concentration of Z-FR-AMC (catalog number I-1160, Bachem) dispensed throughout the plate.
Enzyme: 1.5 nM Cruzain final concentration in columns 1, 2, 5-48. Column 1 is neutral (100% activity). Column 2 contained titration of covalent inhibitor K11777, starting concentration 1 mM, then 1:2 dilution in duplicate).
Three uL of enzyme or buffer were dispensed to 1536-well Greiner black solid bottom plates. Compounds and controls (23 nL) were transferred via Kalypsys PinTool. The plates were incubated for 15 min at room temperature, and then 1 uL of substrate solution was added to start the reaction. The plates were immediately transferred to and read 4 times every 30 seconds for 2 min on ViewLux High-throughput CCD imager (Perkin-Elmer) using 360 nm excitation and 450 nm emission fluorescence protocol. The fluorescence intensity difference between the third and the first time points (time lapse of 60 seconds) was used to compute reaction progress.
Note: nearly all actives have a fitted effect of over 40% in size.
Potency is the fitted concentration of half-maximal effect.

Sequence of Cruzipain (Trypanosoma cruzi) (P25779 123-467 limits assumed): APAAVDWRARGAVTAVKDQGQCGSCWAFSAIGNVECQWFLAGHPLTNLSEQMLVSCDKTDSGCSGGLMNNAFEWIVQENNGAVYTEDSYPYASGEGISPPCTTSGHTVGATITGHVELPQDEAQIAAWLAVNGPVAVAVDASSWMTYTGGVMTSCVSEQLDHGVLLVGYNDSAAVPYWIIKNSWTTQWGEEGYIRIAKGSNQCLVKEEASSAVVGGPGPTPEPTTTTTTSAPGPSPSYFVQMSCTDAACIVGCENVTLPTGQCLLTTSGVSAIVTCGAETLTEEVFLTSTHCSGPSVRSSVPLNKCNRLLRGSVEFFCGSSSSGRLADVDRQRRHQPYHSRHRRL

Row | SMILES | max response, negative = inhibition [%] | Potency
1 | O=C(Cn1cc(SCc2ccccc2)c2ccccc21)N1CCCCC1 | -0.659 | 
2 | Cc1cccc(-n2ccnc2SCC(=O)Nc2cc(C(F)(F)F)ccc2Cl)c1 | -5.01 | 
3 | COc1ccc(CCNC(=O)CN2CCC(n3nnc4cc(F)ccc43)CC2)cc1OC | 14.7 | 
4 | Cc1ccc(CCNC(=O)c2ccc(CS(=O)(=O)Cc3cccc(C)c3)o2)cc1 | 19.9 | 
5 | O=C(CCC(=O)N1CC2CCCN2c2ccccc21)NCc1ccccc1Cl (stereo not drawn) | -16.5 | 
6 | Cc1c(C)n(Cc2ccc(Cl)cc2)c2ccc(C(=O)N3CCN(c4ccccc4F)CC3)cc12 |  | 12.6 µM (active)
7 | Cc1ccc(NC(=S)NC(=O)/C=C/c2ccc(Cl)cc2)cc1 |  | 10 µM (active)
8 | CCCn1c(=O)c2c(C(F)(F)F)cc(-c3cccs3)nc2n(CCC)c1=O |  | 6.31 µM (active)
9 | COc1ccc(CNC(=O)c2cc3cccc(OC)c3oc2=O)cc1 | -1.78 | 
10 | Cc1cccc(C(=O)Nc2ccc(-c3nc4ncccc4o3)cc2C)c1 | -6.61 | 
11 | Nc1ccc(C(=O)OCC(=O)NC2CCCc3ccccc32)cc1[N+](=O)[O-] (stereo not drawn) | -1.06 | 
12 | COc1ccc(N2C(=O)CS(=O)(=O)C23C(=O)N(Cc2ccc(C)cc2)c2ccccc23)cc1Cl (stereo not drawn) |  | 2.51 µM (active)
13 | Cc1ccc(C2=NN(C(=O)CSc3nc(N)cc(N)n3)C(c3ccco3)C2)cc1 (stereo not drawn) | 4.32 | 
14 | Cc1cc(C(=O)COC(=O)CNC(=O)c2ccc(F)cc2)c(C)n1Cc1ccco1 |  | 15.8 µM (active)
15 | CCC(C)(C)n1nnnc1C(c1ccccc1OC)N1CCSCC1 (stereo not drawn) | 1.47 | 
16 | Cc1ccccc1CN1C(=O)c2ccccc2Sc2ccc(C(=O)NCCCN3CCOCC3)cc21 | -3.52 | 
17 | Cc1ccc(OCC(=O)N/N=C\c2ccco2)c(C)c1 | 4.92 | 
18 | O=C(Nc1nnc(SCc2ccccc2)s1)c1ccco1 | -28.7 | 
19 | CC(=O)c1ccc2c(ccc3ccccc32)c1 | 6.49 | 
20 | COc1ccccc1C1=Nc2cccc3cccc(c23)N1 |  | 12.6 µM (active)
21 | Cc1ccc(S(=O)(=O)N(Cc2nc(-c3ccc(Cl)cc3)no2)C2CCCCC2)cc1 | -17.5 | 
22 | Cc1ccc(C(=O)N2c3ncnn3C3(CCCCC3)[C@@H]3CCCC[C@@H]32)cc1 | 9.53 | 

Row | SMILES | max response, negative = inhibition [%] | Potency
23 | COc1cccc(NC(=O)N2CCN(C(=O)c3nsc4ccccc34)CC2)c1 | 16.2 | 
24 | Cc1ccc(C)c(N2CCN(C(=O)CN3C(=O)COc4ccc(S(=O)(=O)N5CCCCCC5)cc43)CC2)c1 | -9.73 | 
25 | Cc1ccc2c(c1)N(C(=O)Nc1ccc(Br)cc1F)CCO2 | 5.17 | 
26 | Cc1noc(/C=C/c2ccco2)c1S(=O)(=O)N1CCC(C(=O)N2CCc3ccccc32)CC1 |  | 15.8 µM (active)
27 | O=C1c2cccc(OCC(=O)N3N=C(c4cccs4)CC3c3ccc(F)cc3)c2CCN1Cc1ccccc1 (stereo not drawn) |  | 12.6 µM (active)
28 | Cc1cc(NS(=O)(=O)c2ccc(NC(=O)c3ccccc3C)cc2)nc(C)n1 | 11.3 | 
29 | Cc1cc(C)c(NC(=O)CSc2nc3nccnc3c(=O)n2CCc2c[nH]c3ccccc23)c(C)c1 | 9.02 | 
30 | COc1cc(NS(=O)(=O)c2ccc3c(c2)OCC(C(=O)N2CCCC2)O3)cc(OC)c1 (stereo not drawn) | 1.72 | 
31 | Cc1[nH]nc(-c2ccc(OCc3cnn(-c4ccccc4)c3)cc2O)c1Oc1ccc(Cl)cc1 |  | 10 µM (active)
32 | O=C(Nc1nc2ccc(F)cc2s1)c1nc(SCc2ccccc2F)ncc1Cl | 1.9 | 
33 | C=C1c2cc(CC)ccc2NC(=O)N1c1ccc(C)cc1 | -5.5 | 
34 | COc1ccc(CNC(=O)CSCc2nc(-c3ccccc3F)oc2C)cc1 | -2.99 | 
35 | COc1ccccc1N1CCN(C(CNC(=O)C(=O)NCc2ccc(C)cc2)c2cccnc2)CC1 (stereo not drawn) | 1.39 | 
36 | CCOc1ccc(N(CC)S(=O)(=O)N2CCCC(C(=O)Nc3ccc(C(C)=O)cc3)C2)cc1 (stereo not drawn) | -0.766 | 
37 | Cc1ccc(-n2c(SCC(=O)c3ccccc3)nc3c([nH]c4ccccc43)c2=O)cc1 | -13.1 | 
38 | Cc1ccc(Nc2c(-c3ccc(C)cc3)nc3cnccn23)cc1 | 5.6 | 
39 | Cc1noc(/C=C/c2ccco2)c1S(=O)(=O)N1CCC(C(=O)Nc2ccc(Cl)cn2)CC1 |  | 6.31 µM (active)
40 | COC(=O)c1ccc(C2C(C(=O)Nc3ccccc3)=C(C)Nc3nc4ccccc4n32)cc1 (stereo not drawn) | -6.78 | 
41 | COC(=O)c1ccc(CSc2nc3ccccc3c(=O)n2-c2cccc(OC)c2)o1 |  | 25.1 µM (active)
42 | O=c1cc(CO)oc(CN2CCC(Cc3ccccc3)CC2)c1O | -8.62 | 
43 | c1ccc(COc2nsnc2N2CCOCC2)cc1 | -3.44 | 
44 | CCOC(=O)CNC(=O)c1cc2c(=O)n3cccc(C)c3nc2s1 | -17.8 | 

Row | SMILES | max response, negative = inhibition [%] | Potency
45 | CCOc1ccccc1NC(=O)Cn1nnc(C(=O)Nc2ccc(C)c(C)c2)c1N | 0.467 | 
46 | CCOC(=O)C1CCN(C(=O)CSc2c3c(nc4ccc(Cl)cc24)CCCC3)CC1 | -19.6 | 
47 | CCOC(=O)c1ccc(-c2ccc(/C=C(\C#N)C(=O)Nc3ccc(OCC)cc3)o2)cc1 | -8.32 | 
48 | CCCc1cc(=O)n2[nH]c(NCc3ccc(CC)cc3)nc2n1 | -8.1 | 
49 | Cc1ccccc1NC(=O)Cn1c(=O)n(Cc2ccco2)c(=O)c2ccc(C(=O)NC3CCCC3)cc21 | 4.88 | 
50 | Cc1ccc(N2C(=O)C(Cc3ccccc3)NC2=S)cc1 (stereo not drawn) | -8.99 | 
51 | Cc1cccc(NC(c2cccc(F)c2)c2ccc3ccc(C)nc3c2O)n1 (stereo not drawn) | 9.47 | 
52 | COc1ccccc1CN1CCC(CNC(=O)c2cnn(-c3cccc(Cl)c3)c2C2CCN(C(=O)OC(C)(C)C)CC2)CC1 | 4.5 | 
53 | COc1ccc(C(=O)Nc2ccccc2C(=O)N/N=C/c2ccccc2OC)cc1 |  | 25.1 µM (active)
54 | CSc1cccc(NC(=O)CN2C(=O)CCc3cc(S(=O)(=O)N4CCCCC4)ccc32)c1 | -6.74 | 
55 | COc1c(C)cccc1C(=O)Nc1cc(Cl)ccc1N1CCOCC1 | -1.36 | 
56 | CCS(=O)(=O)N1Cc2ccccc2CC1C(=O)Nc1nc2ccc(F)cc2s1 (stereo not drawn) |  | 12.6 µM (active)
57 | Cn1c(=O)cc(OCC(=O)N2CCN(c3ccccc3)CC2)c2ccccc21 | 3.14 | 
58 | CCCOC(=O)c1c(NC(=O)c2cnn3c2NC(c2ccccc2)CC3C(F)(F)F)sc2c1CCCC2 (stereo not drawn) |  | 5.01 µM (active)
59 | COc1cccc(NC(=S)NCCCN2CCOCC2)c1 | 9.47 | 
60 | O=C(NCCOc1ccccc1)c1ccccc1 | -3.94 | 
61 | Cc1nc2ccccn2c(=O)c1NC(=O)c1c(F)cccc1F | -1.01 | 
62 | N#CCSc1nc2ccccc2c(=O)n1-c1ccccc1 | 3.22 | 
63 | COc1ccc(CN2C(=O)CC(Cc3ccc(C)cc3)C2=O)cc1OC (stereo not drawn) | -8.47 | 
64 | O=C(Nc1ccccc1)/C(=C/c1ccc([N+](=O)[O-])cc1)NC(=O)c1ccccc1 |  | 10 µM (active)
65 | CCOC(=O)c1cc(-c2ccccc2)n(-c2cccc(C(=O)Nc3cc(OC)cc(OC)c3)c2)c1C | -4.47 | 
66 | COc1ccc(/C(C)=N/NC(=O)CCC(=O)Nc2ccc(Cl)cc2Cl)c(OC)c1 | 9.51 | 

Row | SMILES | max response, negative = inhibition [%] | Potency
67 | Cc1ccc(Cn2c(C)c3cnn(CC(=O)NCc4ccccc4)c(=O)c3c2C)cc1 | -6.45 | 
68 | COc1ccc(CCNc2ncnc3onc(-c4ccc(Cl)cc4)c23)c(OC)c1 | -2.97 | 
69 | COc1cccc2c1cc1c(=O)n(CC(=O)N3CCN(c4ccccc4)CC3)nc(C)n12 | -2.78 | 
70 | COCCn1c(SCC(=O)Nc2ccc3c(c2)CCC3)nc2ccccc2c1=O | 7.57 | 
71 | CCn1c(C)c(C)c2cc(C(=O)N3CCN(c4cccc(C)c4C)CC3)ccc21 | -25.1 | 
72 | Cc1ccc(NC(=O)Cn2c(=O)n(-c3ccccc3)c(=O)c3c4c(sc32)CCCC4)cc1 | -7.31 | 
73 | CC(C)C[C@H](NC(=O)[C@@H]1O[C@H]1C(=O)O)C(=O)NCCCCN=C(N)N |  | 0.0316 µM (active)
74 | CCC(=O)N1CCc2cc(S(=O)(=O)NC(C(=O)Nc3ccc(C(C)=O)cc3)C(C)C)ccc21 (stereo not drawn) | -5.8 | 
75 | C=CCNC(=S)N/N=C/c1ccc(OCc2ccccc2)cc1 | -2.25 | 
76 | COC(=O)c1ccc(C2NC(=O)NC(C)=C2C(=O)N(C)C)cc1 (stereo not drawn) | -7.98 | 
77 | Cc1ccc(OCC(=O)OCc2cc(=O)n3nc(C4CC4)sc3n2)cc1 | -8.05 | 
78 | Cc1ccc(N2C(=O)C3C(c4ccccc4)(C2=O)C3(c2ccccc2)c2ccccc2)cc1 (stereo not drawn) |  | 25.1 µM (active)
79 | COc1ccc(C(=O)c2c(C)oc3cc([N+](=O)[O-])c(O)c([N+](=O)[O-])c23)cc1 | -3.8 | 
80 | CCCN(CCC)CCNC(=O)Cn1cnc2sc(C)c(S(=O)(=O)N3CCC(C)CC3)c2c1=O | -2.05 | 
81 | O=[N+]([O-])c1ccc(N2CCN(S(=O)(=O)c3ccc4ccccc4c3)CC2)cc1NCc1ccco1 |  | 7.94 µM (active)
82 | CCOC(=O)c1oc2ccc(S(=O)(=O)n3nc(-c4ccccc4OC)cc3N)cc2c1C | -16.2 | 
83 | O=C(Nc1ccc2c(c1)CCC2)c1cccc(S(=O)(=O)N2CCN(c3ccc(F)cc3)CC2)c1 |  | 20 µM (active)
84 | Cc1ccc2nc(NC(=O)c3nc(SCc4ccccc4F)ncc3Cl)sc2c1 | 16.1 | 
85 | COc1ccc(-c2c(C)cc3oc(=O)cc(-c4ccccc4)c3c2C)cc1OC | -25.9 | 
86 | COC(=O)c1ccc(CSc2nnc(NC(C)C)s2)cc1 | 5.53 | 
87 | CCCCSc1ncnc2c1sc1nc(N3CCOCC3)c3c(c12)CCCC3 | 3.5 | 
88 | Cc1ccccc1NC(=O)CCOc1ccccc1 | -3.79 | 
